In PubChem BioAssay (EPA / NIEHS) one finds outcome and AC50 data, which are given here for 39 compounds.

Calls of active or inactive are those of the source. Rule for the calls: active = hit-call score of the fitted dose curve at least 0.9, where 1 is the maximum; inactive = score below 0.9.

Sequence of Bile acid receptor (Homo sapiens) (Q96RI1 whole entry, looked up): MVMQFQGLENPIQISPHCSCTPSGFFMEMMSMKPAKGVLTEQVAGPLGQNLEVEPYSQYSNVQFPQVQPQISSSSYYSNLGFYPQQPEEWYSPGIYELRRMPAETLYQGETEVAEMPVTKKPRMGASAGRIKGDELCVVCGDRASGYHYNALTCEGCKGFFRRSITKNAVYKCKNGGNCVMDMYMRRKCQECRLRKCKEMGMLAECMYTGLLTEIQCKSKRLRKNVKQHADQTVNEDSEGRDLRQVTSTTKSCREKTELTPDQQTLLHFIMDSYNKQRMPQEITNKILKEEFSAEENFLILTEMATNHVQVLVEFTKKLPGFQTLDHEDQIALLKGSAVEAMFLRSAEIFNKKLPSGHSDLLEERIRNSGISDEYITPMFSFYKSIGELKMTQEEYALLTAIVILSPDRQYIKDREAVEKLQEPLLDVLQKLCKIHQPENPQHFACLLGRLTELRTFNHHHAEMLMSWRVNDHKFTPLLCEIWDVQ

Test system in one assay: not listed separately
The assay can be described thus: ATG_GLI_CIS: Attagene CIS-FACTORIAL HepG2 Assay for human Zinc Finger Protein GLI1 (AID 2282945). Conditions: HepG2, Attagene cis-factorial reporter mRNA, GLI element; actives raise or lower the signal. Summed up: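 Transiently transfected HepG2 cells report endogenous transcription factor activity via cis-element-driven reporter units. After 24 h compound exposure, reporter mRNA was measured by RT-PCR with capillary electrophoresis; bidirectional fitting against DMSO baseline.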
As for `CCOP(=S)(OCC)OP(=S)(OCC)OCC`, the outcome was inactive.
Still for that read-out and setting: under `CCCCCCCCBr` stands “inactive”; under `CC1(C)COP(Oc2ccccc2)OC1`, “inactive”; under `Cc1ccc(CCl)cc1`, “inactive”.
The same measure, in the same setting: under `Cc1c([N+](=O)[O-])c(C)c([N+](=O)[O-])c(C(C)(C)C)c1[N+](=O)[O-]` stands “inactive”; under `CC(C)N(C(=O)CCl)c1ccccc1`, “inactive”.
The same measure, in the same setting: next, `Brc1ccc(Oc2c(Br)cc(Br)cc2Br)c(Br)c1`: “inactive”; `O=NN1CCCCCCC1`: “inactive”; `CC[N+](CC)(CC)CC`: “inactive”.
With `O=NN1CCCCCC1`, the compound was classed as inactive.
Still for that read-out and setting: next, `COC(=O)Nc1cccc(OC(=O)Nc2cccc(C)c2)c1`: “inactive”.
On the same count and under the same terms, under `COP(=S)(OC)Oc1cc(Cl)c(I)cc1Cl` stands “inactive”.
On the same count and under the same terms, under `Cc1cc(Cl)ccc1OCCCC(=O)O` stands “inactive”.

The next assay concerns the target Bile acid receptor (Homo sapiens) (UniProt Q96RI1). The assay can be described thus: ATG_IR1_CIS: Attagene CIS-FACTORIAL HepG2 Assay for human Nuclear Receptor Subfamily 1 Group H Member 4 (NR1H4), IR1 submotif (AID 2282946). As to conditions: IR1 reporter transcription, actives raise or lower the signal. Summed up:
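Fluorescence of capillary-separated, HpaI-digested RT-PCR reporter products gave IR1-element mRNA induction in HepG2 cells 24 h after dosing. Endogenous transcription factors drove the cis-regulated reporters; activity was fitted bidirectionally against DMSO.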
Take `N#Cc1ccccc1Cl`: the compound was called inactive.
Still for that read-out and setting: next, `Cc1cc(C(C)(C)c2ccc(O)c(C)c2)ccc1O`: “inactive”.
On the same count and under the same terms, under `COCCl` stands “inactive”; under `c1cc[c]([Sb]([c]2ccccc2)[c]2ccccc2)cc1`, “inactive”; under `CN(N=O)C(N)=O`, “inactive”.
By AC50 is commonly meant the concentration at which the activity in the assay is half-maximal. With `CCC[CH2][Sn]([CH2]CCC)([CH2]CCC)[CH2]CCC`, the AC50 was 0.378 µM (active).
The same measure, in the same setting: next, `CC(c1ccccc1)(c1ccc(O)cc1)c1ccc(O)cc1`: 15.6 µM (active).
With `C[CH2][Hg][S]c1ccccc1C(=O)O`, the compound was classed as inactive.
With `O=C(Nc1ccc(Br)cc1)c1cc(Br)cc(Br)c1O`, the AC50 is 72.3 µM (active).
As to `COC(F)(C(F)(F)C(F)(F)F)C(F)(C(F)(F)F)C(F)(F)F` (stereo unspecified), the result was inactive.
For the compound `CC1CC(=O)O1` (stereo unspecified), the call was inactive.
With `Cc1ccc2nc3sc(=O)sc3nc2c1`, the AC50 is 25 µM (active).
Regarding `ClCCCCl`, the compound was called inactive.
Still for that read-out and setting: next, `Brc1c(Br)c(Br)c(Oc2c(Br)c(Br)c(Br)c(Br)c2Br)c(Br)c1Br`: “inactive”; `CC(C)(c1ccc(O)c(-c2ccccc2)c1)c1ccc(O)c(-c2ccccc2)c1`: “inactive”.
With `Clc1cnc(Oc2ccc(Oc3ncc(Cl)cc3Cl)cc2)c(Cl)c1`, the call was inactive.
With `CCOP(=S)(OCC)OP(=S)(OCC)OCC`, the outcome was inactive.
The same measure, in the same setting: next, `CCCCCCCCBr`: “inactive”.
Same read-out and setting: under `CC1(C)COP(Oc2ccccc2)OC1` stands “inactive”.
On the same count and under the same terms, under `Cc1ccc(CCl)cc1` stands “inactive”; under `Brc1ccc(Oc2c(Br)cc(Br)cc2Br)c(Br)c1`, “inactive”.
Regarding `O=NN1CCCCCCC1`, the compound was classed as inactive.
On the same count and under the same terms, under `O=NN1CCCCCC1` stands “inactive”; under `COC(=O)Nc1cccc(OC(=O)Nc2cccc(C)c2)c1`, “inactive”; under `COP(=S)(OC)Oc1cc(Cl)c(I)cc1Cl`, “inactive”.
On the same count and under the same terms, under `Cc1cc(Cl)ccc1OCCCC(=O)O` stands “inactive”.

Test system in another assay: not listed separately
As to the kind of experiment: ATG_GRE_CIS: Attagene CIS-FACTORIAL HepG2 Assay for human Glucocorticoid Response Elements (GRE) (AID 2282947). Conditions: HepG2 GRE cis-reporter, Attagene multiplex mRNA; actives raise or lower the signal. Summed up: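 Fluorescence intensity of reporter-specific cDNA fragments, separated by capillary electrophoresis, provides the signal. Constructs carry cis-regulating promoters in transiently transfected HepG2 liver cells; 24 h incubation; fitting is bidirectional against DMSO.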
For the compound `OC[C@@H](O)[C@H]1O[C@@H]2O[C@H](C(Cl)(Cl)Cl)O[C@@H]2[C@H]1O`, the call was inactive.
Regarding `O=C(Cc1ccccc1)OCCc1ccccc1`, the call was inactive.
Take `N#Cc1ccccc1Cl`: the call was inactive.
Take `C#CCO`: the call was inactive.
Still for that read-out and setting: under `O=NN1CCOCC1` stands “inactive”; under `COCCl`, “inactive”.
Same read-out and setting: under `CNC(=O)O/N=C/C(C)(C)S(C)(=O)=O` stands “inactive”; under `c1cc[c]([Sb]([c]2ccccc2)[c]2ccccc2)cc1`, “inactive”.
On the same count and under the same terms, next, `CN(N=O)C(N)=O`: “inactive”; `CCC[CH2][Sn]([CH2]CCC)([CH2]CCC)[CH2]CCC`: “inactive”.
On to `CC(c1ccccc1)(c1ccc(O)cc1)c1ccc(O)cc1`, for which the result was inactive.
Take `C[CH2][Hg][S]c1ccccc1C(=O)O`: the outcome was inactive.
On to `O=C(Nc1ccc(Br)cc1)c1cc(Br)cc(Br)c1O`, for which the outcome was inactive.
On to `COC(F)(C(F)(F)C(F)(F)F)C(F)(C(F)(F)F)C(F)(F)F` (stereo unspecified), for which the compound was classed as inactive.
Turning to `Clc1cccc(Cl)c1`, the compound was classed as inactive.
Still for that read-out and setting: next, `CC1CC(=O)O1` (stereo unspecified): “inactive”; `CCCCCCCCCCCCBr`: “inactive”.
Consider `Cc1ccc2nc3sc(=O)sc3nc2c1`, for which the AC50 is 41.1 µM (active).
For `ClCCCCl`, the result was inactive.
Still for that read-out and setting: under `Brc1c(Br)c(Br)c(Oc2c(Br)c(Br)c(Br)c(Br)c2Br)c(Br)c1Br` stands “inactive”; under `Clc1cccc(Cl)c1Cl`, “inactive”.
Same read-out and setting: next, `CC(C)(c1ccc(O)c(-c2ccccc2)c1)c1ccc(O)c(-c2ccccc2)c1`: “inactive”; `Clc1cnc(Oc2ccc(Oc3ncc(Cl)cc3Cl)cc2)c(Cl)c1`: “inactive”; `CCCCCCCCBr`: “inactive”.
On the same count and under the same terms, under `Cc1ccc(CCl)cc1` stands “inactive”; under `Cc1c([N+](=O)[O-])c(C)c([N+](=O)[O-])c(C(C)(C)C)c1[N+](=O)[O-]`, “inactive”.
Regarding `CC(C)N(C(=O)CCl)c1ccccc1`, the outcome was inactive.
Same read-out and setting: under `Brc1ccc(Oc2c(Br)cc(Br)cc2Br)c(Br)c1` stands “inactive”; under `O=NN1CCCCCCC1`, “inactive”.
Still for that read-out and setting: next, `CC[N+](CC)(CC)CC`: “inactive”.
On the same count and under the same terms, under `COC(=O)Nc1cccc(OC(=O)Nc2cccc(C)c2)c1` stands “inactive”.
On to `COP(=S)(OC)Oc1cc(Cl)c(I)cc1Cl`, for which the AC50 is 58.1 µM (active).
On to `Cc1cc(Cl)ccc1OCCCC(=O)O`, for which the result was inactive.

Test system in the next assay: not listed separately
As to the kind of experiment: ATG_ISRE_CIS: Attagene CIS-FACTORIAL HepG2 Assay for human Interferon Regulatory Factor 1 (IRF1) binding to an Interferon-Stimulated Response Element (ISRE) (AID 2282948). Conditions: HepG2 ISRE cis-reporter (Attagene), mRNA transcription readout; actives raise or lower the signal. Summed up: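 Read-out: fluorescent RT-PCR products resolved by capillary electrophoresis, reporting endogenous transcription factor activity via ISRE-driven reporter mRNA in transfected HepG2 cells dosed for 24 h; gain or loss fitted relative to DMSO.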
For `OC[C@@H](O)[C@H]1O[C@@H]2O[C@H](C(Cl)(Cl)Cl)O[C@@H]2[C@H]1O`, the outcome was inactive.
In the case of `O=C(Cc1ccccc1)OCCc1ccccc1`, the result was inactive.
`CCC[N+](CCC)(CCC)CCC`: the compound was called inactive.
For the compound `N#Cc1ccccc1Cl`, the outcome was inactive.
Regarding `Cc1cc(C(C)(C)c2ccc(O)c(C)c2)ccc1O`, the AC50 is 50 µM (active).
Regarding `C#CCO`, the outcome was inactive.
Still for that read-out and setting: next, `O=NN1CCOCC1`: “inactive”.
The same measure, in the same setting: under `CCCSP(=S)(OCC)Oc1ccc(Cl)cc1Cl` (stereo unspecified) stands “inactive”; under `COCCl`, “inactive”.
On the same count and under the same terms, next, `CNC(=O)O/N=C/C(C)(C)S(C)(=O)=O`: “inactive”; `c1cc[c]([Sb]([c]2ccccc2)[c]2ccccc2)cc1`: “inactive”; `CN(N=O)C(N)=O`: “inactive”.
As for `CCC[CH2][Sn]([CH2]CCC)([CH2]CCC)[CH2]CCC`, the AC50 was 11.1 µM (active).
With `CC(c1ccccc1)(c1ccc(O)cc1)c1ccc(O)cc1`, the AC50 is 19.3 µM (active).
Still for that read-out and setting: next, `C[CH2][Hg][S]c1ccccc1C(=O)O`: 6.49 µM (active).
Take `O=C(Nc1ccc(Br)cc1)c1cc(Br)cc(Br)c1O`: the result was inactive.
Same read-out and setting: next, `COC(F)(C(F)(F)C(F)(F)F)C(F)(C(F)(F)F)C(F)(F)F` (stereo unspecified): “inactive”.
As to `Clc1cccc(Cl)c1`, the outcome was inactive.
Take `CC1CC(=O)O1` (stereo unspecified): the call was inactive.
In the case of `CCCCCCCCCCCCBr`, the compound was classed as inactive.
Take `Cc1ccc2nc3sc(=O)sc3nc2c1`: the call was inactive.
As to `ClCCCCl`, the compound was classed as inactive.
On the same count and under the same terms, next, `Brc1c(Br)c(Br)c(Oc2c(Br)c(Br)c(Br)c(Br)c2Br)c(Br)c1Br`: “inactive”.
The same measure, in the same setting: next, `Clc1cccc(Cl)c1Cl`: “inactive”; `CC(C)(c1ccc(O)c(-c2ccccc2)c1)c1ccc(O)c(-c2ccccc2)c1`: “inactive”.
Still for that read-out and setting: under `Clc1cnc(Oc2ccc(Oc3ncc(Cl)cc3Cl)cc2)c(Cl)c1` stands “inactive”.
Regarding `CCOP(=S)(OCC)OP(=S)(OCC)OCC`, the call was inactive.
Same read-out and setting: next, `CCCCCCCCBr`: “inactive”; `CC1(C)COP(Oc2ccccc2)OC1`: “inactive”.
With `Cc1ccc(CCl)cc1`, the compound was called inactive.
Consider `Cc1c([N+](=O)[O-])c(C)c([N+](=O)[O-])c(C(C)(C)C)c1[N+](=O)[O-]`, for which the AC50 was 22.5 µM (active).
With `CC(C)N(C(=O)CCl)c1ccccc1`, the call was inactive.
The same measure, in the same setting: under `Brc1ccc(Oc2c(Br)cc(Br)cc2Br)c(Br)c1` stands “inactive”.
Same read-out and setting: next, `O=NN1CCCCCCC1`: “inactive”; `CC[N+](CC)(CC)CC`: “inactive”.
Same read-out and setting: under `O=NN1CCCCCC1` stands “inactive”; under `COC(=O)Nc1cccc(OC(=O)Nc2cccc(C)c2)c1`, “inactive”.
`COP(=S)(OC)Oc1cc(Cl)c(I)cc1Cl`: the AC50 was 48.7 µM (active).
Turning to `Cc1cc(Cl)ccc1OCCCC(=O)O`, the compound was called inactive.
